According to PubChem BioAssay (NCATS):
Records with an inconclusive call do not appear. Where a call stands in place of a potency, no number is given. Activity calls are given as the source filed them. Unless noted, calls come from the whole dose curve; as a rule, active = well fitted curve in the direction sought with a large enough effect; inconclusive = small, poorly fitted or top-dose-only effect, or another doubt; inactive = no such curve, though single readings can be large; an effect the other way counts as inactive or inconclusive.

Legend:
[1] = molecular target: Cytochrome P450 1A2 (Homo sapiens) (UniProt P05177); assay: p450-cyp1a2 (AID 410; calls by dose curve; note: potency is the fitted concentration of half-maximal effect)
Chain of Cytochrome P450 1A2 (Homo sapiens) (P05177 whole entry, looked up): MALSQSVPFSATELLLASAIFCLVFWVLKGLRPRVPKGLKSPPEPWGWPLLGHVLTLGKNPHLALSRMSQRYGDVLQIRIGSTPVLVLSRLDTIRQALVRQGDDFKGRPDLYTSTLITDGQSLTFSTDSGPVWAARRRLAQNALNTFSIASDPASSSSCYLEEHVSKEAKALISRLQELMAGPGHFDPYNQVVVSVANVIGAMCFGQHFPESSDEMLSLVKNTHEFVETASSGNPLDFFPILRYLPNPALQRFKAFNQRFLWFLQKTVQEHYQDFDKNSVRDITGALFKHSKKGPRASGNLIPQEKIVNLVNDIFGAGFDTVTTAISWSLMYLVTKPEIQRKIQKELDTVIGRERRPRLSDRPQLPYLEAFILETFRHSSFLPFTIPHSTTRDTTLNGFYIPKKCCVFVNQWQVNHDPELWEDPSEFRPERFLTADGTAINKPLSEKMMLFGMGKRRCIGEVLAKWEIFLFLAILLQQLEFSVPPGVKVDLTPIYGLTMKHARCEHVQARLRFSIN
Method in brief: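 Inhibition was calculated relative to 57 uM furafylline (full inhibition). The reaction used human CYP1A2 at 20nM with Luciferin-ME at its Km, 100uM, driven by an NADPH-regenerating system for 60 min at room temperature.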

[2] = molecular target: Mitogen-activated protein kinase 10 (Mus musculus) (UniProt Q61831); assay: JNK3 AlphaScreen Assay (AID 530; active = well fitted curve in either direction with a large enough effect, not every such curve was filed as active;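 note: kinase came from lysate of stimulated human HepG2 cells; signal reports phosphorylation of biotinylated GST-cJun 1-79 at Ser73 with 10 µM ATP; series mostly up to about 57 µM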)
Method in brief: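 Room-temperature AlphaScreen kinase assay; pre-activated HepG2 lysate as JNK3 source, biotin-GST-cJun(1-79) substrate, 10 uM ATP, compound 15 min preincubation.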

[3] = molecular target: 3',5'-cyclic-AMP phosphodiesterase 4B (Homo sapiens) (UniProt Q07343); assay: qHTS Assay for Inhibitors of PDE-IV (AID 607; active = well fitted activation curve with a large enough effect in the main read-out, with a control signal flat, not every such curve was filed as active)
Chain of 3',5'-cyclic-AMP phosphodiesterase 4B (Homo sapiens) (Q07343 whole entry, looked up): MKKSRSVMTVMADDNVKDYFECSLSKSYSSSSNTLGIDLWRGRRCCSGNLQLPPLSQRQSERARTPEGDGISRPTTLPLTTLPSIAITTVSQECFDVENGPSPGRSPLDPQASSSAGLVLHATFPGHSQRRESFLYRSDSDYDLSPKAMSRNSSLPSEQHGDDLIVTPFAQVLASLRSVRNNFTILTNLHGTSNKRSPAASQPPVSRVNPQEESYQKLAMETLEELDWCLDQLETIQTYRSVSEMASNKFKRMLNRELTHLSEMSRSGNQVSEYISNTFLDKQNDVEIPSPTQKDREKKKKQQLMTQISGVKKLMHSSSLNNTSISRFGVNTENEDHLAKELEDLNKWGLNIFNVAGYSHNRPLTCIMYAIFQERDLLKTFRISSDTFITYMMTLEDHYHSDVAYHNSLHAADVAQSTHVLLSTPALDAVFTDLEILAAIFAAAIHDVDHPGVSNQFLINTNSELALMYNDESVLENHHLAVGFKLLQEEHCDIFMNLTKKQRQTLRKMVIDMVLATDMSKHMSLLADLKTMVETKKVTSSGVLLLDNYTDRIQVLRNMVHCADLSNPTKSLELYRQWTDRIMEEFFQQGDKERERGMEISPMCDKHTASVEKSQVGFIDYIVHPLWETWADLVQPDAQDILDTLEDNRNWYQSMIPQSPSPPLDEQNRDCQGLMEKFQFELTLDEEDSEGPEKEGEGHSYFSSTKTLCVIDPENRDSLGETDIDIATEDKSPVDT
Method in brief: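 Live HEK293 cells with a modified cyclic nucleotide-gated (CNG) channel report intracellular cAMP via membrane-potential dye fluorescence (ex 535/em 590 nm). Endogenous PDE-IV was targeted. Compounds were tested at up to 22.9 uM final; RO 20-1724 100 uM served as control.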

[4] = molecular target: Cytochrome P450 3A4 (Homo sapiens) (UniProt P08684); assay: qHTS Assay for Activators of Cytochrome P450 3A4 (AID 885); note: nearly all actives have a fitted effect of over 65% in size
Chain of Cytochrome P450 3A4 (Homo sapiens) (P08684 whole entry, looked up): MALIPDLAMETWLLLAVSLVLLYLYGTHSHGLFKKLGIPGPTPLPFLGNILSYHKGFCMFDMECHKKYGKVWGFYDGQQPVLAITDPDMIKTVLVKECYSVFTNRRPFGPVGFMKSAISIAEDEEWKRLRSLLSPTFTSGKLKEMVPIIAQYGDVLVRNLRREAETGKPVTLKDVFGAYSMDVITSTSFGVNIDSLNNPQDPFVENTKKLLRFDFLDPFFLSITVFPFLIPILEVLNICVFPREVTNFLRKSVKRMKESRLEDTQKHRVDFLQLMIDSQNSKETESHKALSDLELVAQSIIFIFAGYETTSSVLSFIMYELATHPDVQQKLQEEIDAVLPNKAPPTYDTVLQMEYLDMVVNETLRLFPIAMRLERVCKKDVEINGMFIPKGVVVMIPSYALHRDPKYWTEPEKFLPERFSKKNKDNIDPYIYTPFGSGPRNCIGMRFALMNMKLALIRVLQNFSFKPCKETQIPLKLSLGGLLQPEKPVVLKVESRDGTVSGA
Method in brief: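 Quantitative HTS format: compounds preincubated with 20nM human CYP3A4 and Luciferin-PPXE substrate at KM, reaction started by NADPH regeneration, stopped after 60 min, luciferase luminescence read 20 min later.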

[5] = molecular target: Glucocorticoid receptor (Homo sapiens) (UniProt P04150); assay: GR-GFP Redistribution (AID 450;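 active = compounds whose dose series gives a full or clear partial fitted curve of increased nuclear translocation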; note: potency is the fitted concentration of half-maximal effect); settings: U2OS GR-GFP nuclear translocation, laser cytometry, 2 h
Chain of Glucocorticoid receptor (Homo sapiens) (P04150 whole entry, looked up, the tested form may be a part): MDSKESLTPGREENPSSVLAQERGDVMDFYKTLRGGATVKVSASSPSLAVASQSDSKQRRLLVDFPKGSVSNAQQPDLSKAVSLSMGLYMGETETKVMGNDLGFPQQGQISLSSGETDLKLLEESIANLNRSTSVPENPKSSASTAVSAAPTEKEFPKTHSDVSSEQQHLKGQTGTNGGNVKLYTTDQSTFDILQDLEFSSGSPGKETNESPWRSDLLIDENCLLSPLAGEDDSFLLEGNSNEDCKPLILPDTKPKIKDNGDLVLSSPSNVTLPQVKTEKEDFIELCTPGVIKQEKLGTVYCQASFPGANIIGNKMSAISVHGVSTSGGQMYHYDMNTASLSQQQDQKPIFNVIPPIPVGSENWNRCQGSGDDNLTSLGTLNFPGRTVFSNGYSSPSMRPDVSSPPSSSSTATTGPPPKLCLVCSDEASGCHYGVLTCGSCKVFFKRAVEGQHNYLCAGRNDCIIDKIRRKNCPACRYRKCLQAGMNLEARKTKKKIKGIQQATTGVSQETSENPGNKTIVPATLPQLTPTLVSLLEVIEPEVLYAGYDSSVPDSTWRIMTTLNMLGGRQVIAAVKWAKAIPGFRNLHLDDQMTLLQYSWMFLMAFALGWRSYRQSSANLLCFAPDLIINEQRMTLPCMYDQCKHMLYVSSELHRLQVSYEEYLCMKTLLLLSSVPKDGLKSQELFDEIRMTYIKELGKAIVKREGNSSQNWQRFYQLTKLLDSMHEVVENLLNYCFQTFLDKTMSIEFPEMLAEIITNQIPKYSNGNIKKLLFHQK

[6] = molecular target: Glucocorticoid receptor (Homo sapiens) (UniProt P04150); assay: GR-EFC Redistribution (AID 451; calls by dose curve; note: potency is the fitted concentration of half-maximal effect); settings: CHO-K1 GR-EFC translocation, beta-gal luminescence, 2 h
Method in brief: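 Translocation of GR-ED fusion to nuclear EA restores b-gal, read by luminescence after 1 h room-temperature detection. Engineered CHO-K1 biosensor cells, 1,000/well, exposed 2 h at 37 C to titrations up to 46 uM final.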

[7] = molecular target: Cytochrome P450 2D6 (Homo sapiens) (UniProt P10635); assay: qHTS Assay for Inhibitors and Substrates of Cytochrome P450 2D6 (AID 891); note: nearly all actives have a fitted effect of over 60% in size; note: potency is the fitted concentration of half-maximal effect
Chain of Cytochrome P450 2D6 (Homo sapiens) (P10635 whole entry, looked up): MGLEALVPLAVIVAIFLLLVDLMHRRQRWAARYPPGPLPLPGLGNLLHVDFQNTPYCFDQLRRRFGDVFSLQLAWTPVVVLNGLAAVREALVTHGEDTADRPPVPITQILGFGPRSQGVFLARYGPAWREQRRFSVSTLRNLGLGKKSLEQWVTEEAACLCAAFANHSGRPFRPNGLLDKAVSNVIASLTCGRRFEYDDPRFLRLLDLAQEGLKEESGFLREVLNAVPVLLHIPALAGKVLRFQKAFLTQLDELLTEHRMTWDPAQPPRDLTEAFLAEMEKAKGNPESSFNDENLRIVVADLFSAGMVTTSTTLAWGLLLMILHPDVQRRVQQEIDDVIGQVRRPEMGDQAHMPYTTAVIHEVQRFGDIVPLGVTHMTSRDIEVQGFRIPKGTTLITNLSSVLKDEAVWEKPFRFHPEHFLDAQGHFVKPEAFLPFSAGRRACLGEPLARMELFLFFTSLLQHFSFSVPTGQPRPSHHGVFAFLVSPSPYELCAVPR
Method in brief: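 Human CYP2D6 (5 nM) with 30 uM Luciferin-ME EGE (at Km) in 100 mM KPO4, compound preincubated 10 min, then NADPH regeneration system for 60 min at room temperature. Luciferin read by luminescence; normalized to 1.43 uM quinidine.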

[8] = molecular target: Cytochrome P450 2C19 (Homo sapiens) (UniProt P33261); assay: qHTS Assay for Inhibitors and Substrates of Cytochrome P450 2C19 (AID 899); note: nearly all actives have a fitted effect of over 60% in size; note: potency is the fitted concentration of half-maximal effect
Chain of Cytochrome P450 2C19 (Homo sapiens) (P33261 whole entry, looked up): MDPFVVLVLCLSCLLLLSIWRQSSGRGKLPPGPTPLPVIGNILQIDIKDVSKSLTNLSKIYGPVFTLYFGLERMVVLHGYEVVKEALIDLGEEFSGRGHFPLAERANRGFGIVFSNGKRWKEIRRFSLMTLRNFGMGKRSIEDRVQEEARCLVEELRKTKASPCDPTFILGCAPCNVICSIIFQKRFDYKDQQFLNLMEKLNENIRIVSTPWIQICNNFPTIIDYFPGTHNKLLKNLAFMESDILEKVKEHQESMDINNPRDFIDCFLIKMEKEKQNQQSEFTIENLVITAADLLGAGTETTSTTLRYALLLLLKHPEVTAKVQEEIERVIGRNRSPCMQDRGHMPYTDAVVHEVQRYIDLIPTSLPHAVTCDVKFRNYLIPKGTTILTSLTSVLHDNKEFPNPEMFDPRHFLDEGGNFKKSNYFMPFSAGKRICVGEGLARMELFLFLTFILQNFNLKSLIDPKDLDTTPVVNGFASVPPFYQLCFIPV
Method in brief: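 Reactions contain 5nM enzyme, 10uM Luciferin-H EGE (KM) and 50mM KPO4; compound preincubates 10 min at 37C, NADPH regeneration starts turnover for 60 min. Luminescence after detection reagent gives activity.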

[9] = molecular target: Guanine nucleotide-binding protein G(i) subunit alpha-1 (Homo sapiens) (UniProt P63096); assay: qHTS Assay for Inhibitors of RGS12 GoLoco Motif Activity (Green Fluorophore) (AID 879); note: potency is the fitted concentration of half-maximal effect
Method in brief: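 Fluorescence polarization assay: 50 nM Gαi1 with 10 nM FITC-labeled RGS12 GoLoco peptide in 10 mM Tris pH 7.5, 150 mM NaCl, 0.1 mM GDP, 0.05% NP40, 10 min at room temperature with compound.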

[10] = molecular target: Cytochrome P450 2C9 (Homo sapiens) (UniProt P11712); assay: qHTS Assay for Inhibitors and Substrates of Cytochrome P450 2C9 (AID 883); note: nearly all actives have a fitted effect of over 60% in size; note: potency is the fitted concentration of half-maximal effect
Chain of Cytochrome P450 2C9 (Homo sapiens) (P11712 whole entry, looked up): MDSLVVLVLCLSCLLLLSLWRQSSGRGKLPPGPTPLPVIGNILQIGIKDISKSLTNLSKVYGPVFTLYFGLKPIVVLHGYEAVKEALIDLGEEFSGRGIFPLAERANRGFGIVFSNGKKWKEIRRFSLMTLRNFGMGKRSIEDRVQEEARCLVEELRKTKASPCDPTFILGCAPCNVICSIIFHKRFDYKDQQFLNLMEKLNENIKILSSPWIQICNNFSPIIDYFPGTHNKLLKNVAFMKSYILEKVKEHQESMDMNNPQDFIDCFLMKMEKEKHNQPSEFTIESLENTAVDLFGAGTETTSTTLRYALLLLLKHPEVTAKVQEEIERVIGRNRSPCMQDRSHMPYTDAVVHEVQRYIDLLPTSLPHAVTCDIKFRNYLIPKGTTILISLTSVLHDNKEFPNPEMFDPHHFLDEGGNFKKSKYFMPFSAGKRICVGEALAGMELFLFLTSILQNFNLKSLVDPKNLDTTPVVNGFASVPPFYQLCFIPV
Method in brief: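 Turnover of Luciferin-H (100uM, KM) by 10nM human CYP2C9 was measured over 60 min at 37C with NADPH regeneration; inhibitors and some substrates reduce luminescence. Data normalized to sulphaphenazole 57uM.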

[11] = qHTS Assay for Identification of Small Molecule Agonists for Hypoxia Response Element Signaling Pathway (AID 914; active = well fitted activation curve with a large enough effect in the signal ratio, with a control signal flat, not every such curve was filed as active; the % refers to the signal ratio); settings: ME-180 HRE-bla reporter, beta-lactamase ratio, CoCl2, 17 h; activation: stronger effect = higher value
Method in brief: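 ME-180 cells carrying an HRE-driven beta-lactamase reporter were treated with compounds in a titration series plus an EC50 level of CoCl2 for 17 h at 37 degrees Celsius; CCF4 readout as the 460nm/530nm ratio gave AC50 values.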

[12] = molecular target: Muscarinic acetylcholine receptor M1 (Rattus norvegicus) (UniProt P08482); assay: qHTS Assay for Antagonists of Acetylcholine Muscarinic M1 Receptor: Kinetic Measurement of Intracellular Calcium Response (AID 943);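 note: Fluo-4 calcium signal as peak divided by basal fluorescence over 4 min; series mostly up to about 35 µM; nearly all actives have a fitted effect of over 75% in size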
Chain of Muscarinic acetylcholine receptor M1 (Rattus norvegicus) (P08482 whole entry, looked up): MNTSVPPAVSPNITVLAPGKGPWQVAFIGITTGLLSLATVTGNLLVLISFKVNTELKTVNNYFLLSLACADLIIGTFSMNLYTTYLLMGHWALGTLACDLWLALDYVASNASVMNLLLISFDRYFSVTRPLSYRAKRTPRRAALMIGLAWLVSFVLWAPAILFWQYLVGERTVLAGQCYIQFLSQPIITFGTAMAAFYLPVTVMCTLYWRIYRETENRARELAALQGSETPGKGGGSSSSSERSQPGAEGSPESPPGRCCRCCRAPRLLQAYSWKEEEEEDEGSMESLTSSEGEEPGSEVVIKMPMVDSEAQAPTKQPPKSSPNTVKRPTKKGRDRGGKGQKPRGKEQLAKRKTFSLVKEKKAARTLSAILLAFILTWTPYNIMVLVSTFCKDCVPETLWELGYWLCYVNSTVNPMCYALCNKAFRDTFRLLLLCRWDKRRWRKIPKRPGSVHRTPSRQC
Method in brief: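 Intracellular calcium flux, recorded with Fluo-4 in a kinetic plate reader, served as signal; the response to carbachol at EC80 (100 nM final) was taken as maximal over minimal fluorescence after a 10 min compound pre-incubation in rat M1-CHO cells.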

[13] = molecular target: Muscarinic acetylcholine receptor M1 (Rattus norvegicus) (UniProt P08482); assay: qHTS Assay for Antagonists of Acetylcholine Muscarinic M1 Receptor: Measurement of IP-One Response (AID 944); note: nearly all actives have a fitted effect of over 75% in size
Method in brief: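 Steps: plate transfected CHO-M1 cells overnight; add test compound, 10 min; add carbachol (200 nM, EC80) in stimulation buffer with LiCl; incubate 30 min; add labelled IP1 tracer and anti-IP1 antibody in lysis buffer; read HTRF after 10 min.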

[14] = molecular target: Pyruvate kinase (Leishmania mexicana) (UniProt Q27686); assay: qHTS Validation Assay for Inhibitors of Leishmania Mexicana Pyruvate Kinase (AID 945); note: potency is the fitted concentration of half-maximal effect
Chain of Pyruvate kinase (Leishmania mexicana) (Q27686 2-499 E452W): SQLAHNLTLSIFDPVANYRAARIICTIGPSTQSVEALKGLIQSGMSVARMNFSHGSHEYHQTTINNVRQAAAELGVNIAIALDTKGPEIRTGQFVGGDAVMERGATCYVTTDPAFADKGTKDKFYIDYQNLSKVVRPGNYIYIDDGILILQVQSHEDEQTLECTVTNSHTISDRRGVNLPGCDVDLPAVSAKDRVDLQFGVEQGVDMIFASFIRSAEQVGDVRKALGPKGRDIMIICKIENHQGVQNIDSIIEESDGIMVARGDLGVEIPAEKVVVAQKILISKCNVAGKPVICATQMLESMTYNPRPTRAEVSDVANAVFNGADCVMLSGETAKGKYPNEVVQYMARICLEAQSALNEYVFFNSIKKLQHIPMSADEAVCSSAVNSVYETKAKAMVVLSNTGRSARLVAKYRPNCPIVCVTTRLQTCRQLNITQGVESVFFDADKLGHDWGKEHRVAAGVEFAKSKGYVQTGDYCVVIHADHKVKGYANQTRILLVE
Method in brief: (§1)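 LmPYK E451W 0.2 nM; 0.5 mM PEP, 0.1 mM ADP, 7 mM MgCl2, 50 mM KCl, imidazole pH 7.2, 0.01% Tween 20, 0.05% BSA; 1 h RT; PKLight luminescence; DMSO-normalized.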

[15] = molecular target: Pyruvate kinase PKM (Homo sapiens) (UniProt P14618); assay: qHTS Assay for Activators of Human Muscle Pyruvate Kinase (AID 954; active = well fitted curve in the direction sought with a large enough effect, not every such curve was filed as active)
Method in brief: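 Enzyme was run at intermediate activity so both inhibitors and activators could be detected. ATP formed from ADP and PEP by 0.1 nM human PKM2 during a 1 h room-temperature incubation was quantified by coupled luciferase luminescence.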

[16] = molecular target: Pyruvate kinase PKM (Homo sapiens) (UniProt P14618); assay: qHTS Assay for Inhibitors of Human Muscle Pyruvate Kinase (AID 958)
Method in brief: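 A coupled luminescent readout tracked ATP made from ADP by purified PKM2. Final conditions included 0.1 nM enzyme, PEP and ADP at 0.5 and 0.1 mM, pH 7.2 imidazole buffer with BSA, and a one-hour room-temperature reaction.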

[17] = molecular target: Pyruvate kinase (Leishmania mexicana) (UniProt Q27686); assay: qHTS Validation Assay for Activators of Leishmania Mexicana Pyruvate Kinase (AID 959)
Method in brief: as §1

[18] = molecular target: Alpha-galactosidase A (Homo sapiens) (UniProt P06280); assay: Counterscreen for Glucocerebrosidase Inhibitors: qHTS Assay for Human alpha-Galactosidase at pH 4.5 (AID 992)
Method in brief: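 Read-out is 4-methylumbelliferone fluorescence (365 nm excitation, 440 nm emission) after a pH 10 NaOH/glycine stop. Reactions held 2 nM enzyme and 80 uM substrate at pH 4.5 for 20 min at room temperature.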

[19] = molecular target: alpha-glucosidase (Oryza sativa, rice) (UniProt Q653V4); assay: Counterscreen for Glucocerebrosidase Inhibitors: qHTS Assay for Rice alpha-Glucosidase at pH 5.0 (AID 997)
Method in brief: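 Rice alpha-glucosidase (4 nM final) with 400 uM 4-methylumbelliferyl-alpha-D-glucopyranoside in citrate buffer pH 5.0, 20 min at room temperature, stopped at pH 10; fluorescence 365/440 nm, compounds 0.7 nM–77 uM, AC50 from Hill fits.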

SMILES: CCCc1cc2c(n1CCO)C(C)C1CN(C(=O)c3ccccc3)C(C)(C(=O)OC)C21 (centres undefined)
- Potency [1]: inactive
- outcome [2]: inactive
- outcome [3]: inactive
- Potency [4]: inactive

SMILES: CCCCCC[C@H]1C(=O)O[C@@H](C)[C@H](NC(=O)c2cccc(NC=O)c2O)C(=O)O[C@@H](C)[C@@H]1OC(=O)CC(C)C
- Potency [1]: inactive
- Potency [5]: > 46 µM (inactive)
- Potency [6]: > 46 µM (inactive)
- outcome [2]: inactive
- Potency [7]: inactive
- Potency [8]: inactive

SMILES: CN[C@@H](C)[C@@H](O)c1ccccc1
- Potency [1]: 3.16 µM (active)
- Potency [5]: > 46 µM (inactive)
- Potency [6]: > 46 µM (inactive)
- outcome [3]: inactive
- Potency [9]: 7.94 µM (active)
- Potency [10]: 0.794 µM (active)
- Potency [4]: inactive
- Potency [7]: 12.6 µM (active)
- Potency [8]: 1.58 µM (active)
- activation [11]: 24.4% (inactive)
- Potency [12]: inactive
- Potency [13]: inactive
- Potency [14]: 10 µM (active)
- outcome [15]: inactive
- Potency [16]: 7.94 µM (active)
- outcome [17]: inactive
- outcome [18]: inactive
- outcome [19]: inactive

SMILES: CCN1C[C@@]2(COC(=O)c3ccccc3N3C(=O)C[C@H](C)C3=O)CC[C@H](OC)[C@@]34[C@@H]5CC6[C@@H](OC)C[C@@](O)([C@H]5[C@H]6OC)C(O)([C@@H]13)[C@@H](OC)[C@H]24
- Potency [1]: inactive
- Potency [5]: > 46 µM (inactive)
- Potency [6]: > 46 µM (inactive)
- outcome [2]: inactive
- outcome [3]: inactive
- Potency [10]: inactive
- Potency [8]: inactive

SMILES: COc1ccc(C[C@@H]2NC[C@H](O)[C@H]2OC(C)=O)cc1
- Potency [1]: inactive
- Potency [5]: > 46 µM (inactive)
- Potency [6]: > 46 µM (inactive)
- outcome [2]: inactive
- outcome [3]: inactive
- Potency [10]: inactive
- Potency [8]: inactive

SMILES: CC[C@@H]1CN2CC[C@@H]1C[C@H]2[C@@H](O)c1ccnc2ccc(OC)cc12
- Potency [1]: inactive
- Potency [5]: > 46 µM (inactive)
- Potency [6]: > 46 µM (inactive)
- outcome [2]: inactive
- Potency [10]: inactive
- Potency [7]: 0.0016 µM (active)
- Potency [8]: inactive
